# Compound activity deposited in PubChem by National Center for Advancing Translational Sciences (NCATS).
# A549 viability – Nrf2 qHTS screen for inhibitors: counterscreen for cytotoxicity. A549 ARE-Fluc cells, CellTiter-Fluor viability, 18-24 h. Potency, µM (highest dose often 46 µM), without a hit: top-dose activity change, negative = cytotoxicity, hits mostly inhibitors. 390,000 compounds, 0.16% hits. AID 504648, 2011; further: potency means the concentration at half of the fitted maximal effect; on the % scale 0 is the no-effect control and ±100 the full control effect
#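 Cytotoxicity counterscreen: CellTiter-Fluor fluorescence was measured in A549 ARE_Fluc cells after 18-24 h of compound exposure in a concentration series. The subsequent BugLite luminescent read reports ARE-luciferase activity.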
# Nrf2 inh – Nrf2 qHTS screen for inhibitors | A549 ARE-Fluc reporter, luciferase luminescence, 18-24 h | Potency, µM (highest dose often 46 µM), for the others: at the top dose activity change, negative = inhibition, most hits filed as inhibitors | 360,000 compounds, 2.1% hits | AID 504444, 2011; further: potency means the concentration at half of the fitted maximal effect; on the % scale 0 is the no-effect control and ±100 the full control effect; nearly all actives have a fitted effect of over 60% in size
#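 A549 ARE_Fluc cells, 5000/well, 5% FBS OPTI-MEM; compounds in dose-response, 18-24 h at 37 °C/5% CO2; CellTiter-Fluor viability read (Ex 405/Em 525), then BugLite luciferase luminescence = Nrf2 activity.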
# ALOX12 inh – Primary qHTS assay for inhibitors of human arachidonate 12S-lipoxygenase (ALOX12): Round 2 | Polyunsaturated fatty acid lipoxygenase ALOX12 (Homo sapiens), P18054 | purified 12hLO, xylenol orange hydroperoxide absorbance | Potency, µM (top dose mostly 108 µM), without a hit: at the highest dose activity change, negative = inhibition, usual class: inhibitors | 580,000 compounds, 1.1% hits; further: potency means the concentration at half of the fitted maximal effect; on the % scale 0 is the no-effect control and ±100 the full control effect
# Target sequence (P18054 whole entry, looked up): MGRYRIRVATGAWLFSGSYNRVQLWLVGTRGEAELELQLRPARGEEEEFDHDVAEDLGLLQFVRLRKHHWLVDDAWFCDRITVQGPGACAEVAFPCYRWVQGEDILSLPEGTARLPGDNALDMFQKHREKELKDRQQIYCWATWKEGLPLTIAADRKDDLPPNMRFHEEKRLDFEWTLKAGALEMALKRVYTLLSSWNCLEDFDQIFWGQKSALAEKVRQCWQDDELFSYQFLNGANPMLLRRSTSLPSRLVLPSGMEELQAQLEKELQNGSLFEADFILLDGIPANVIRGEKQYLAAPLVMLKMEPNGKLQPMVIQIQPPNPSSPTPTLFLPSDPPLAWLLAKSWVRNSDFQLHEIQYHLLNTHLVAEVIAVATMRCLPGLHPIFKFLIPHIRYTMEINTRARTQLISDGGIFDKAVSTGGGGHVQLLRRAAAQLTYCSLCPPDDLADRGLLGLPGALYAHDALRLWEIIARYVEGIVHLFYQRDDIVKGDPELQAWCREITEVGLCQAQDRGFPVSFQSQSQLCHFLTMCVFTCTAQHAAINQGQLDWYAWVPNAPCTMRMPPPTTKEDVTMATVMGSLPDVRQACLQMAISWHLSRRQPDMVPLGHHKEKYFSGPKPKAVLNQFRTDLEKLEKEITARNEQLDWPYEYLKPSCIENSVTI
#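 Purified human 12hLO at 150 nM in 25 mM Hepes, 0.01% Triton X-100, pH 7.0, preincubated 15 min at room temperature with compound. Reaction started with 40 uM arachidonic acid, 30 min at room temperature. Hydroperoxide measured by Fe-xylenol orange, 573/405 nm absorbance ratio.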
# ERG Ets-DNA blk – qHTS for Small Molecule Inhibitors of the ERG Ets/DNA interaction | 370,000 compounds, 0.028% hits | Transcriptional regulator ERG (Homo sapiens), P11308 | fluorescence polarization, His-ERG Ets domain / labelled DNA | Potency, µM (top dose mostly 76.9 µM), for the others: at the highest dose FP activity, negative = inhibition, most hits filed as inhibitors; active means well fitted inhibition curve with a large enough effect in the polarisation, with a control signal flat; inconclusive means small, poorly fitted or top-dose-only effect, or effect the other way, or a change in a side signal; inactive means no such curve, though single readings can be large or run the other way; the % refers to the polarisation;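 further: polarization taken with two DNA probes labelled with fluorescein and Texas red; potency means the concentration at half of the fitted maximal effect; % of control where 0% means no effect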
#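 His-tagged ERG Ets domain (1 uM in the protein solution; 300mM KCl, 50mM Tris-HCl, 1mM EDTA, 1mM DTT, pH 7.5) received compound, then a probe mix of 5 nM fluorescein-DNA and 100nM Texas-615-DNA. Fluorescence polarization was read for both dyes.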
# LDHA inh – qHTS assay for inhibitors of human lactate dehydrogenase. purified LDHA, NADH/diaphorase-resazurin fluorescence; hits give low values. AID 1347041, 2019. L-lactate dehydrogenase A chain (Homo sapiens), P00338. 480,000 compounds, 0.15% hits. activity change, % (values are at about 110 or 230 µM); in the data active means activity change below about -30%; inconclusive means mostly about -25% to -30%;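 further: plate controls were DMSO wells for no effect and wells without enzyme for full effect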
#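 Enzyme activity of human lactate dehydrogenase 5 (2 nM; 0.06 mM NADH, 0.2 mM pyruvate, 5 min, RT) is measured via a resazurin/diaphorase fluorescence readout of residual NADH.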
# Nrf2 activator – qHTS of Nrf2 Activators; AREc32 ARE-luciferase reporter (MCF7-derived line), luminescence, 24 h; Potency, µM (titrated, usually from 46.1 µM), for inactives: at the top dose activation, hits mostly activators; 410,000 compounds, 0.31% hits; further: potency means the concentration at half of the fitted maximal effect; % of control where 0% means no effect; nearly all actives have a fitted effect of over 65% in size
#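 Luminescent ARE reporter assay in AREc32_Fluc cells: overnight plating at 37 deg C, 24 hr compound incubation, Steady-Glo added, 30 min RT before reading.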
# Active calls of the source: *; ? = inconclusive; . = not tested or not shown; [ ] = remark or other dose. Sampled rows, rich in hits. Any-hit rate of the full collection: about 2.7%. Unless noted, the call rests on the fitted dose curve; in most records, active means well fitted curve in the direction sought with a large enough effect; inconclusive means small, poorly fitted or top-dose-only effect, or another doubt; inactive means no such curve, though single readings can be large; an effect the other way counts as inactive or inconclusive.
SMILES,A549 viability,Nrf2 inh,ALOX12 inh,ERG Ets-DNA blk,LDHA inh,Nrf2 activator
Cc1ccc2scc(N3CCN(c4ccc(F)cc4)CC3)c(=O)c2c1,?,.,3.3%,-2.4%,2.4,0.4%
COc1ccc(-n2c(-c3ccc(Br)cc3)c[n+]3c2CCc2ccccc2-3)cc1,-15.5%,8.2µM*,-15.2%,-1.0%,-3.7,8.0%
O=C1c2ccccc2-c2onc3c(N4CCN(CCO)CC4)cc(N4CCN(C(=O)c5ccco5)CC4)c1c23,20.6µM*,?,16.7%,103.1%,30.6,8.9%
COc1cc(CN2CCN(Cc3ccco3)CC2)cc(OC)c1,-0.1%,-0.2%,?,-4.8%,-32.3*,-0.3%
Cc1nc(NCC2CCCO2)nc2c1C(=O)CC(C)C2 (configuration not stated),6.4%,.,0.5%,2.0%,-13.1,3.7%
COc1ccc(CCNc2oc(-c3ccc(OC)cc3)nc2C#N)cc1,.,.,?,.,-4.4,.
COc1ccc2c(C)c(CCC(=O)Nc3cc(C)cc(C)c3)c(=O)oc2c1,.,.,-32.7%,.,-8.7,.
CCN(CC)c1ccc(/C=N/NS(=O)(=O)c2ccc(C)c([N+](=O)[O-])c2)cc1,0.3%,-0.8%,?,14.3%,-2.3,0.1%
Cc1cccc2c1-c1sc(C(=O)NCCc3ccc(Cl)cc3)cc1CO2,-11.5%,23.1µM*,?,-5.4%,-15.6,3.0%
N#CCc1ccc(OCCCN2CCC(C(O)(c3ccccc3)c3ccccc3)CC2)cc1,.,.,?,.,-1.5,10.6%
COC(=O)c1ccccc1NC(=S)NC(=O)c1ccccc1,-8.6%,-6.1%,?,-0.4%,-3.4,19.6%
O=C(NCCN1CCC(n2c(=O)[nH]c3ccccc32)CC1)c1ccc(Cl)cc1,.,.,?,.,-1.5,5.0%
COc1ccc(NC(=O)/C=C/c2cccc(C(F)(F)F)c2)cn1,-7.0%,?,?,0.5%,2.4,?
Cc1cccc(-c2nnc(SCC(=O)Nc3nncs3)n2C)c1,.,.,?,.,-20.1,.
O=C(c1ccc(OCc2cn3ccccc3n2)cc1)N1CCN(c2ccccn2)CC1,.,.,15.6%,.,-12.0,.
COC(=O)C1=C(N)N(c2ccc(Br)cc2)C2=C(C(=O)CCC2)C1c1ccc(OC)cc1 (configuration not stated),.,.,?,.,2.0,.
Cc1ccc(C)c(NC(=S)Nc2ncccc2C)c1,-7.0%,?,28.2µM*,2.7%,-7.5,3.6%
c1ccc(-c2cnc(CSc3nnc(-c4ccccc4)o3)o2)cc1,.,.,?,.,8.4,.
CN(C)c1oc(-c2ccco2)nc1S(=O)(=O)c1ccc(F)cc1,.,.,?,.,-1.0,.
N#CC1=C(N)OC2=C(C(=O)CCC2)C1c1ccc(-c2ccccc2)o1 (configuration not stated),.,.,?,.,45.9,.
O=C(c1ccccc1O)N1CCN(C(=O)c2cc(=O)[nH]c3ccccc23)CC1,.,.,19.9%,.,0.9,.
CC(C)Cc1nnc2sc(-c3cc4ccccc4[nH]3)nn12,.,.,?,.,4.8,.
Cc1cc(=O)oc(C)c1C(=O)Nc1ccc(OC(F)(F)F)cc1,.,.,-28.7%,.,2.8,.
Cc1ccc(Nc2cc(C)nn2-c2nc(C)cc(=O)[nH]2)cc1,12.6µM*,1.78µM*,.,5.0%,-5.2,?
Fc1ccc(COc2cccc(CNCc3ccncc3)c2)cc1,-1.0%,14.6µM*,-7.7%,3.9%,3.9,3.1%
SMILES,A549 viability,Nrf2 inh,ALOX12 inh,ERG Ets-DNA blk,LDHA inh,Nrf2 activator
O=C(NCc1cccnc1)c1ccc(NS(=O)(=O)c2cccc([N+](=O)[O-])c2)cc1,0.4%,-5.9%,-5.7%,2.4%,-0.3,2.7%
Cc1cc2cc(CNC(=O)c3cccs3)ccc2n1C,-17.9%,-13.7%,?,17.8µM*,4.8,-0.3%
CCN(CC)CCCN(C/C=C/c1ccccc1)C/C=C/c1ccccc1,.,.,0.708µM*,.,1.0,.
Fc1ccc(N/N=C/c2ccccc2Cl)c(F)c1,.,.,3.16µM*,.,17.2,.
C[C@@H]1CN([C@H](C)CO)C(=O)CCCn2nncc2CO[C@H]1CN(C)C,.,.,10.2%,.,-32.8*,-0.5%
CC1CC(=O)c2c(cc3c(-c4c(O)cc(O)c5c(O)c6c(cc45)OC(C)CC6=O)c(O)cc(O)c3c2O)O1 (configuration not stated),?,11.6µM*,.,-1.5%,4.4,-1.4%
CC(C(=O)NCCS(=O)(=O)c1ccc(Br)cc1)S(=O)(=O)c1ccc(Cl)cc1 (configuration not stated),0.2%,8.5%,-8.5%,4.7%,-34.7*,1.8%
Cc1ccccc1C(=O)Nc1nc(-c2ccc(Cl)s2)cs1,.,.,?,.,4.6,.
O=C1c2ccccc2C(=O)N1CCCCN(C(=O)c1ccc([N+](=O)[O-])cc1)c1ccc(Cl)cc1,-19.9%,?,0.0%,-2.3%,-5.5,0.2%
Cn1c(=O)cc(SCC(=O)Nc2cccnc2)c2ccccc21,-2.8%,?,-27.0%,-22.9%,-3.1,0.0%
COc1ccc(/C=N/N=C2/NC(=O)C(CC(=O)O)S2)cc1OCc1ccccc1Cl (configuration not stated),-2.9%,-27.2%,3.3%,-5.2%,-14.2,-0.6%
Oc1ccc(Br)cc1/C=N/Nc1nc(N2CCCCC2)nc(N2CCOCC2)n1,?,-7.1%,13.7%,0.4%,2.0,0.3%
O=[N+]([O-])c1ccc(N=NNc2ccccc2)cc1,-15.8%,-1.2%,.,6.0%,3.3,4.9%
O=C(O)c1ccc(NC(=S)NC(=O)c2cccc(COc3ccccc3)c2)cc1,-3.5%,4.9%,7.94µM*,-12.7%,-3.0,-0.3%
CC(Sc1nc(N)cc(=O)[nH]1)C(=O)Nc1sc2c(c1C#N)CCCC2 (configuration not stated),-29.6%,13µM*,-9.2%,1.6%,-2.3,3.2%
CC(C)c1ccc(-c2nc3cc(N)ccc3o2)cc1,.,.,?,.,1.0,.
O=C(NC1CCCc2c1[nH]c1ccc(F)cc21)c1cccs1 (configuration not stated),.,.,27.0%,.,.,.
O=C(NCCc1cn2ccccc2n1)c1cc(COc2ccc3ncccc3c2)on1,?,16.4µM*,11.3%,-7.1%,5.5,4.0%
Cc1cc(C)cc(N(CCC#N)C(=O)CSC2=Nc3ccccc3C3CC=NN23)c1 (configuration not stated),?,23.1µM*,3.5%,4.9%,-2.1,6.0%
Cc1cc(C)c2nc(C(F)(F)F)c(C#N)c(N)c2c1,-20.2%,?,0.0%,-8.9%,-5.7,-0.4%
CC1CCc2c(sc(Nc3nc4c(F)cccc4s3)c2C(N)=O)C1 (configuration not stated),1.7%,1.0%,44.7µM*,14.0%,-7.8,26.5%
O=C(Nc1cccc(S(=O)(=O)Nc2ccccc2F)c1)c1ccco1,-3.1%,?,-4.9%,-6.2%,-6.1,4.5%
Cc1ccc(C(=O)Nc2ccc(N3CCN(C(=O)c4ccco4)CC3)cc2)cc1,0.2%,-6.6%,0.6%,-1.1%,-3.5,-0.1%
COc1cc(C(=O)N/N=C(\c2ccccc2)c2ccccn2)cc(OC)c1OC,?,4.61µM*,1.6%,6.6%,-0.9,-0.2%
Cc1onc(-c2ccccc2)c1C(=O)OCC(=O)Nc1ccc(OC(F)(F)F)cc1,-8.3%,23.1µM*,124.7%,-5.0%,2.9,0.8%
